Experimental data as given in ChEMBL document CHEMBL1857833, “Screening and optimization of specific chemical series against human African Trypanosomiasis (HAT)”.
The whole screen tested about 4,400 compounds, of which about 390 (8.9%) showed an effect of 50% or more. This excerpt belongs to a sample that is enriched for strong results.

Tested on: Trypanosoma brucei
Assay: DNDI: Inhibition of Human African Trypanosomiasis, SBRI 427, in vitro at 2 ug.mL-1
Format: functional

Compound | % inhibition
O/N=C(/c1ccc(Oc2cccc3cccnc23)nc1)n1ccnc1 | -3%
c1ccc(CNCc2coc(-c3cccc4ccccc34)n2)cc1 | 8%
CC(NCc1coc(-c2ccc(Br)cc2)n1)C1CCCCC1 (stereo not given) | 36%
CCc1ccc(Oc2ccc(/C(=N/O)N3CCCCC3)cn2)cc1 | 68%
O/N=C(\NCc1ccccc1)c1ccc(Oc2ccc(-n3ccnc3)cc2)nc1 | 16%
CN(Cc1ccco1)/C(=N\O)c1ccc(Oc2cc(Cl)ccc2Cl)nc1 | -12%
COc1cc(-c2nc(CNCC(c3ccccc3)c3ccccc3)co2)cc(OC)c1OC | 22%
O/N=C(\NCC1CC1)c1cccnc1Oc1ccc(F)cc1 | 97%
Cc1cc(Oc2ccc(/C(=N/O)NC3CCCCC3)cn2)cc(C(C)C)c1 | 17%
COCCN(Cc1coc(-c2ccccc2C)n1)C(C)(C)C | 2%
CN1CCCC1CCN/C(=N\O)c1cccnc1Oc1ccc(Cl)cc1 (stereo not given) | -1%
COC(=O)C1CCN(/C(=N\O)c2cccnc2Oc2ccccc2OC(C)C)CC1 | -2%
C=CCc1ccc(Oc2cc(/C(=N/O)NCc3cccnc3)ccn2)c(OC)c1 | 3%
COc1ccc(CN/C(=N\O)c2cccnc2Oc2ccccc2SC)cc1 | 16%
CSc1ccc(Oc2nc(C)ccc2/C(=N/O)N(C)c2ccccc2)cc1C | 5%
C=CCN1CCN(/C(=N\O)c2ccc(C)nc2Oc2ccc(C)cc2)CC1 | 30%
O/N=C(\NCC1CCCCC1)c1ccc(Oc2c(F)c(F)cc(F)c2F)nc1 | 40%
O/N=C(\NCCN1CCOCC1)c1ccc(Oc2cccc3cccnc23)nc1 | 9%
COc1ccc(-c2nc(CNCc3ccc(C(C)(C)C)cc3)co2)cc1 | 4%
CSc1ccc(Oc2ncccc2/C(=N/O)NCc2ccccn2)cc1C | 2%
O/N=C(\NC1CCc2ccccc21)c1cccnc1Oc1c(F)cccc1F (stereo not given) | 83%
Brc1ccccc1-c1nc(CNC2CCCCCCCCCCC2)co1 | 59%
Cc1cc(Oc2ccc(/C(=N/O)N3CCSCC3)cn2)cc(C(C)C)c1 | 4%
CN(Cc1coc(-c2ccc(Cl)cc2Cl)n1)CC1OCCO1 | 30%

Compound | % inhibition
Cc1cccc(Oc2ncccc2/C(=N/O)NCc2ccncc2)c1C | 5%
COCC(C)N/C(=N\O)c1ccnc(Oc2cccc(C(C)C)c2)c1 (stereo not given) | 71%
O/N=C(\NCc1ccncc1)c1ccc(Oc2ccc(Cl)cc2)nc1 | -11%
Fc1ccc(-c2nc(CN(Cc3ccccn3)Cc3ccccn3)co2)cc1 | 48%
Clc1ccccc1-c1nc(CN2CCCCCCC2)co1 | 14%
COc1ccc(Oc2ncccc2/C(=N/O)NCC(C)(C)C)cc1 | 98%
COc1cc(-c2nc(CNC(C)c3ccccc3)co2)cc(OC)c1OC (stereo not given) | 0%
COCCN(/C(=N\O)c1ccc(Oc2ccc(C)cc2C)nc1)C(C)C | 5%
Cc1ccccc1-c1nc(CNC(C)C2CCCCC2)co1 (stereo not given) | 23%
CCC(CC)N/C(=N\O)c1ccc(Oc2cc(Cl)ccc2Cl)nc1 | 84%
Cc1ccc(/C(=N/O)NCc2cccnc2)c(Oc2c(F)c(F)cc(F)c2F)n1 | 35%
Cc1ccc(-c2nc(CN(c3ccccc3)C(C)C)co2)cc1 | 23%
O=c1c(Cl)cn(Cc2coc(-c3ccc(C(F)(F)F)cc3)n2)cc1Cl | -5%
Cc1ccc2cccc(Oc3cc(/C(=N/O)NCc4c(F)cccc4F)ccn3)c2n1 | 17%
COCCN(CCOC)Cc1coc(-c2ccc(O)cc2)n1 | 38%
CC(C)Oc1ccccc1Oc1ncccc1/C(=N/O)NCC1CCCO1 (stereo not given) | -11%
CCN(/C(=N\O)c1cccnc1Oc1ccc2c(c1)CCCC2)C(C)C | 3%
COc1cccc(-c2nc(Cn3ccnc3C)co2)c1 | 31%
CCCN(CCC)Cc1coc(-c2cccs2)n1 | 22%
Brc1ccccc1-c1nc(CNCCCn2ccnc2)co1 | 2%
Cc1ccc(Oc2cc(/C(=N/O)N3CCCCCC3)ccn2)c(C)c1 | 98%
COc1ccc(Oc2nc(C)ccc2/C(=N/O)NCc2ccccc2F)cc1 | -6%
Cc1ccc(Oc2ncccc2/C(=N/O)NCc2c(F)cccc2F)cc1 | 98%
CC(C)CN(C)Cc1coc(-c2ccccc2Cl)n1 | 1%

Compound | % inhibition
CCC(C)(C)N/C(=N\O)c1ccc(C)nc1Oc1cccc(F)c1 | 13%
COc1cc(C)ccc1Oc1nc(C)ccc1/C(=N/O)N1CCCC1 | 13%
CC1CC(C)CN(Cc2coc(-c3cccc4ccccc34)n2)C1 (stereo not given) | 28%
Cc1cc(C)cc(Oc2nc(C)ccc2/C(=N/O)NC2CC(C)CC(C)(C)C2)c1 (stereo not given) | -4%
CC(C)c1nccn1Cc1coc(-c2ccc(OC(F)(F)F)cc2)n1 | 56%
c1coc(-c2nc(CNC3CCCCC3)co2)c1 | 6%
CCOc1ccccc1-c1nc(CN2CCN(c3cc(C)nc4ccccc34)CC2)co1 | 14%
COc1cccc(Oc2ccc(/C(=N/O)NC3CCC(C)CC3)cn2)c1 (stereo not given) | 89%
COc1cc(-c2nc(CNC[C@@H]3CC[C@H]4C[C@@H]3C4(C)C)co2)cc(OC)c1OC | 11%
C=CCN1CCN(/C(=N\O)c2cccnc2Oc2ccc(Cl)cc2)CC1 | 7%
CCOC(=O)C1CCCN(Cc2coc(-c3cc(OC)c(OC)c(OC)c3)n2)C1 (stereo not given) | -16%
CC1CCCN1/C(=N\O)c1cccnc1Oc1ccc(F)cc1 (stereo not given) | 2%
O/N=C(\NC1CCCCC1)c1ccc(Oc2cc(Cl)ccc2Cl)nc1 | 98%
Cc1ccc(/C(=N/O)N2CCCCC2)c(Oc2ccc(F)cc2)n1 | 24%
CCOc1ccccc1-c1nc(CNC2C[C@H]3CC[C@@H]2C3)co1 (stereo not given in full) | 28%
Cc1ccc(/C(=N/O)NCc2ccccn2)c(OCc2ccccn2)n1 | -11%
CCOc1ccccc1-c1nc(CNC(C)c2ccc(C)cc2)co1 (stereo not given) | 15%
CC1CCC(N/C(=N\O)c2ccc(Oc3ccc(F)cc3)nc2)CC1 (stereo not given) | 16%
COc1ccc(-c2nc(CNCCc3ccc(C)cc3)co2)cc1 | -3%
COc1ccc(NCc2coc(-c3cccc(F)c3)n2)cc1 | 14%
CC1C=CC(C)N1Cc1coc(-c2ccccc2Cl)n1 (stereo not given) | 0%
CN(Cc1ccco1)/C(=N\O)c1cccnc1OCc1ccccc1F | 5%
